From PubChem
Tb PYK inh: blocks Trypanosoma brucei pyruvate kinase. Q57TT1. TbPYK enzyme, Kinase-Glo Plus ATP luminescence, 45 min. Potency, µM (top dose mostly 76.8 µM), for inactives: top-dose activity, negative = inhibition, hits mostly inhibitors. 410,000 tested, 0.12% active; further: nearly all actives have a fitted effect of over 50% in size
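Screened from lowest to highest concentration, compounds were pinned into TbPYK/substrate mixtures, and ADP (130 uM final) was added. Plates sat at room temperature for 45 min prior to Kinase-Glo Plus detection by luminescence.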
AMA1-RON2 inh: disrupts binding of P. falciparum AMA1 to RON2 | AlphaScreen AMA1-biotinylated RON2 peptide binding | Potency, µM (highest dose often 58.2 µM), for inactives: at the top dose activity change, negative = inhibition, usual class: inhibitors | 360,000 tested, 0.2% active | AID 720542;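 further: 0% = vehicle wells and -100% = peptide control; nearly all actives have a fitted effect of over 45% in size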
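AMA1 (3D7) with his tag at 25 nM final met compounds first, then biotinylated RON2 peptide at 25 nM; detection used donor plus acceptor beads, 10 µg/mL apiece, read by AlphaScreen after 30 min at room temperature.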
VACV mCherry inh: inhibitors of vaccinia virus infection (mCherry reporter signal) | 310,000 tested, 0.63% active | Potency, µM (titrated, usually from 36.5 µM), without a hit: at the highest dose activity change, negative = inhibition, usual class: inhibitors | Vaccinia virus mCherry reporter infection, fluorescence; calls by dose curve; tested in A549 cells; further: nearly all actives have a fitted effect of over 35% in size
VACV Venus inh: inhibitors of vaccinia virus (Venus reporter); Vaccinia virus Venus reporter expression, fluorescence; Potency, µM (top dose mostly 36.5 µM), for the others: top-dose activity change, negative = inhibition, hits mostly inhibitors; 330,000 tested, 0.46% active; AID 720580; calls by dose curve; tested in A549 cells; further: nearly all actives have a fitted effect of over 30% in size
RE007 growth inh: less growth of the S. pombe RE007 Vpr strain. S. pombe RE007 Vpr strain, BacTiter-Glo ATP luminescence, 24 h. 360,000 tested, 0.21% active. AID 651644. Potency, µM (top dose mostly 92.2 µM), for inactives: at the top dose activity change, negative = less growth, hits mostly inhibitors; active means well fitted falling curve with a large enough effect; inconclusive means small, poorly fitted or top-dose-only effect; inactive means no such curve, though single readings can be large or run the other way; further: nearly all actives have a fitted effect of over 50% in size
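Fission yeast strain RE007, carrying one chromosomally integrated HIV-1 vpr copy, was seeded at OD 0.01 in PMG+AL medium with 23 nL pinned compound. After 24 h at 30 °C and 99% humidity, viability was read by BacTiter-Glo luminescence.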
LmPK inhibitor: blocks Leishmania mexicana pyruvate kinase activity; 290,000 tested, 0.37% active; Potency, µM (doses to about 57.5 µM), inactives show at the highest dose activity change, negative = inhibition, actives largely listed as inhibitors; purified LmPK, Kinase-Glo ATP luminescence, 1 h; AID 1721
Target sequence (Q27686 whole entry, looked up): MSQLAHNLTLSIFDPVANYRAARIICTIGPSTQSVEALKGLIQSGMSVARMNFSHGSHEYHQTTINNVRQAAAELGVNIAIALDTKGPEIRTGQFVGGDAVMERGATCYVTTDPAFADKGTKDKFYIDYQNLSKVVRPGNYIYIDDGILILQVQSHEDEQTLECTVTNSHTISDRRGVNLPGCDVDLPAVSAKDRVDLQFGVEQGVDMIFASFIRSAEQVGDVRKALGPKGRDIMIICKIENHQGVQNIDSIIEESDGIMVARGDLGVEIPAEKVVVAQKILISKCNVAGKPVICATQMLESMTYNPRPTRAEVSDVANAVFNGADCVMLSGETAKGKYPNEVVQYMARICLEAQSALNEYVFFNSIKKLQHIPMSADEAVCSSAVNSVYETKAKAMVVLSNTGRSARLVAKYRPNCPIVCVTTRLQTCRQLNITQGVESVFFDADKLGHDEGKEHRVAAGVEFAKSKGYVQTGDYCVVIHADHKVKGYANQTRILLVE
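Purified LmPK (0.1 nM) converted ADP (0.1 mM) to ATP with PEP (0.5 mM) in imidazole buffer pH 7.2 with KCl and MgCl2, 1 h at room temperature. ATP was read by Kinase-Glo luminescence; data normalized to uninhibited and no-enzyme controls.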
Starred values were filed as active, the others as inactive; i = inactive; ? = inconclusive; nt = no result given. Shown are actives, neighbours in structure and some others; about 1.3% of the full set was active somewhere. Unless noted, the call rests on the fitted dose curve; in most records, active means well fitted curve in the direction sought with a large enough effect; inconclusive means small, poorly fitted or top-dose-only effect, or another doubt; inactive means no such curve, though single readings can be large; an effect the other way counts as inactive or inconclusive. Unless noted, on the % scale 0 is the no-effect control and ±100 the full control effect; potency means the concentration at half of the fitted maximal effect.

SMILES	Tb PYK inh	AMA1-RON2 inh	VACV mCherry inh	VACV Venus inh	RE007 growth inh	LmPK inhibitor
CN(C)CCCNC(=O)C[C@H]1C[C@H](C(=O)N2CCCCC2)[C@@]2(CCc3ccccc3)c3[nH]c4ccc(Cl)cc4c3CCN2C1=O	-14%	14%	13µM*	14µM*	1%	nt
Cc1cc2c(c(-c3cnccn3)c1)OC(CNC(=O)c1cc(Cl)ccc1F)C2 (centres undefined)	nt	nt	-14%	-14%	nt	nt
CCCCOc1ccc(N2C(=O)CC(NCCc3ccc(S(N)(=O)=O)cc3)C2=O)cc1 (centres undefined)	-5%	0%	nt	nt	63µM*	4%
COc1ccc2nc(C)cc(Nc3ccc(N4CCOCC4)cc3)c2c1	2%	-15%	-2%	-26%	-22%	0%
C#CCOCCOCCOCCNc1nc(N2CCN(C(=O)CCCCCCCCCCNC(=O)[C@H](CCCCN)n3cc(C)nn3)CC2)nc(N2CCN(C(=O)CCCCCCCCCCNC(=O)[C@H](CCCN=C(N)N)n3cc(C[C@@H](C)CC)nn3)CC2)n1	-4%	?	?	10µM*	12%	nt
Cc1ccc(S(=O)(=O)NCC(=O)OC(C(=O)c2ccccc2)c2ccccc2)cc1 (centres undefined)	-11%	3.2µM*	nt	nt	-4%	4%
COc1cc(OC)cc(C(=O)N2CCN(C(=O)COc3ccccc3)CC2)c1	-4%	nt	-3%	-2%	nt	nt
COc1cccc(-c2ccc(SCc3ccccn3)nn2)c1	-6%	-8%	-11%	-4%	-23%	14µM*
O=C(C#Cc1ccccc1)c1ccco1	4%	-5%	10µM*	13µM*	8.9µM*	-4%
Cc1c(C(=O)N2CCCC2)sc2ncnc(NCCN(C)C)c12	nt	nt	i	-19%	nt	nt
COC(=O)C(Cc1c[nH]c2ccccc12)NC(=O)COc1cccc(C)c1 (centres undefined)	-5%	nt	-8%	0%	nt	nt
COc1cc(-c2nc(C)cnc2C)cc2c1OCCN(C(=O)Cc1cc(OC)c(OC)c(OC)c1)C2	nt	nt	-9%	10%	nt	nt
COC(=O)CC1NCCc2cc(OC)c(OC)cc21 (centres undefined)	-4%	-7%	nt	nt	9%	10%
COCCN(C)C(=O)c1cnn(-c2nccc(-c3cc(OC)ccc3OC)n2)c1C	nt	nt	i	-3%	nt	nt
Nc1ccc(N(c2ccccc2)c2ccc(N)cc2)cc1	-26%	?	?	28µM*	-2%	-1%
COC(=O)c1c(OCc2ccccc2)cc(=O)n2c1CCN(Cc1cccc(C)n1)CC2	nt	nt	0%	0%	nt	nt
CC(C)=CCC/C(C)=C/CNC(=O)C[C@H]1C[C@H](C(=O)N2CCCCC2)[C@@]2(C)c3[nH]c4cc(-c5ccco5)ccc4c3CCN2C1=O	-4%	-26%	?	?	1%	nt
O=C(c1ccc2c(c1)OCO2)N(Cc1cccs1)C1(C(=O)NC2CCCCC2)CCCCC1	6%	-17%	16µM*	?	5%	1%
COc1ccc2nc(C)cc(N/N=C/c3ccccc3)c2c1	6%	4%	14µM*	?	14%	nt
CCCCCCn1ccc(=N)cc1	5%	-1%	nt	?	-24%	-2%
COC(=O)C1CCN(Cc2ccc3c(c2)CN(C(=O)c2sc(C)nc2C)CCO3)CC1	nt	nt	-14%	-7%	nt	nt
O=C(Nc1ccc(S(=O)(=O)NC2=NCCCCC2)cc1)c1ccc([N+](=O)[O-])s1	1%	-1%	13µM*	11µM*	6%	nt
C/C(Cl)=C\Cn1c(O)c(N=NC(N)=S)c2ccccc21	3%	70%	0.32µM*	?	-13%	6%
COc1ccc(Br)cc1/C(C)=N/NC1=NCCN1	-1%	6%	-20%	0%	-10%	-5%
